Inconclusive results are not listed. Unmarked numbers belong to inactive results. The source made the active and inactive calls. Calls follow the shape of the dose curve; as a rule, active = well fitted inhibition curve with a large enough effect; inconclusive = small, poorly fitted or top-dose-only effect; inactive = flat fitted curve, though single readings scatter.
Biological target: Phospholipid hydroperoxide glutathione peroxidase GPX4 (Homo sapiens) (UniProt P36969)
Assay: Primary qHTS Assay for Inhibitors of Recombinant Selenoprotein Glutathione Peroxidase 4 (GPX4) (AID 1845192); also: nearly all actives have a fitted effect of over 65% in size
Conditions: recombinant GPX4, GR-coupled NADPH fluorescence, 15 min; series mostly up to 27.8 µM; activity change, negative = inhibition: at the top concentration
Procedure, shortened: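 qHTS, GR-coupled: GPX4 200 nM + cpd 30 min RT → GSH 1 mM, NADPH 0.5 mM, GR 100 nM → CHP 0.5 mM start; fluor 340/450 at t0 and t15 min; no-enzyme wells as control.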
% is scaled to controls: 0 for no effect and ±100 for the full control effect.

Phospholipid hydroperoxide glutathione peroxidase GPX4 (Homo sapiens), sequence (P36969 whole entry, looked up): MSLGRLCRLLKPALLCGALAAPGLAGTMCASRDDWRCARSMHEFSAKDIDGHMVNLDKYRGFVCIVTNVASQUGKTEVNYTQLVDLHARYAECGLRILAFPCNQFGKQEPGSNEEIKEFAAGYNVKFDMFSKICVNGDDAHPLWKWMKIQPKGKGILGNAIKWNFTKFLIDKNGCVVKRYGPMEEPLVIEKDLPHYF

Compound	activity change, negative = inhibition	outcome
C[C@@H]1O[C@@H](O[C@@H]2\C=C/C=C\C=C/C=C\C[C@H](C)OC(=O)/C=C\[C@H]3O[C@@H]3C[C@H](O)C[C@]3(O)C[C@@H](O)[C@@H](C(=O)O)[C@H](C2)O3)[C@H](O)[C@H](N)[C@@H]1O	1.12%	
C[C@H]1CC[C@@]2(OC1)O[C@H]1CC3C4CC[C@H]5C[C@@H](O[C@@H]6O[C@H](CO)[C@H](O[C@@H]7O[C@H](CO)[C@@H](O)[C@H](O[C@@H]8OC[C@@H](O)[C@H](O)[C@H]8O)[C@H]7O[C@@H]7O[C@H](CO)[C@@H](O)[C@H](O)[C@H]7O)[C@H](O)[C@H]6O)[C@H](O)C[C@]5(C)C4=CC(=O)[C@]3(C)[C@H]1[C@@H]2C (some centres undefined)		inactive [at 15.3 µM]
O=C(/C=C/c1ccc(O)cc1)OCC1OC(O)C(OC2OC(CO)C(O)C(O)C2O)C(O)C1O (centres undefined)	-0.594%	
C=C(COC(=O)CC(C)C)C1Cc2cc(C(C)=O)ccc2O1 (centres undefined)	-3.76% [at 50 µM]	
COc1cn(-c2ccc(-n3cccn3)cc2F)nc(-c2ccnn2-c2ccccc2)c1=O	7% [at 50 µM]	
C=CC(C)(C)C12Nc3c(ccc4c3OC(C)(C)C=C4)C1(O)CC1C(=O)N3CCCC3C(=O)N12 (centres undefined)	-15.8%	
C[C@@H]1C[C@@H](O)[C@@]23CO[C@]2(CO)CCC[C@@H]3[C@@]12C[C@@H](c1ccoc1)OC2=O	2.66%	
CC1=C(CCC(C)O[C@@H]2O[C@H](CO)[C@@H](O)[C@H](O)[C@H]2O)C(C)(C)CC(O)C1 (some centres undefined)	1.32%	
OC[C@H]1O[C@@H](OCCc2ccccc2)[C@H](O)[C@@H](O)[C@@H]1O	-4.96% [at 50 µM]	
Nc1ncnc2c1c(COc1cccc(Cl)c1)nn2C1CCOCC1	1.79% [at 50 µM]	
C=C(C)C1Cc2c(ccc3c2OCC(c2ccc(O)cc2O)C3)O1 (centres undefined)	-15.9%	
CC(C)=C1CC2C(CCC2(C)O)C(C)(O)CC1=O (centres undefined)	-0.609% [at 50 µM]	
C/C=C1/C[N+](C)([O-])C2Cc3c([nH]c4ccccc34)C(=O)CC1C2C(=O)OC (centres undefined)	-10.9%	
C=C1C[C@]23C[C@H]1CC[C@H]2[C@]1(C)CC[C@H](O)[C@@](C)(C(=O)O)[C@H]1[C@@H]3C(=O)O	-10.4%	
CC1=C2CC(=O)C(C)CC/C=C(\C)CC2OC1=O (centres undefined)	-13.1% [at 50 µM]	
CC(=O)OCC1OC(OC2COC(OC3COC(OC4C(OC5C(CO)OC(OC6CCC7(C)C(CCC8(C)C7CC=C7C9CC(C)(C)CCC9(C(=O)OC9OC(CO)C(O)C(O)C9OC9OCC(OC%10OCC(O)(CO)C%10O)C(O)C9O)C(O)CC78C)C6(C)C)C(O)C5O)OCC(O)C4O)C(O)C3O)C(O)C2O)C(OC(=O)/C=C/c2ccccc2)C(O)C1OC(C)=O (centres undefined)	0.258% [at 9.73 µM]	
C/C=C/C=C/C(=O)OC1CC/C=C/C(O)C(O)C(CCC)OC1=O (centres undefined)	-18.4%	
C=C1C2CCC3C(CCC4[C@@]3(C)CCC[C@@]4(C)C(=O)O)(C2)[C@@H]1OC(=O)/C(C)=C\C (some centres undefined)	-19.3%	
C[C@@]1(O)[C@H](O)[C@@H](CO)O[C@H]1n1cnc2c(=O)[nH]c(N)nc21	1.6% [at 50 µM]	
COC(=O)C1=CO[C@@H](O[C@@H]2O[C@H](CO)[C@@H](O)[C@H](O)[C@H]2O)[C@H]2[C@@H]1C=C[C@]21C=C([C@H](C)OC(=O)/C=C/c2ccc(O[C@@H]3O[C@H](CO)[C@@H](O)[C@H](O)[C@H]3O)cc2)C(=O)O1	4.54% [at 15.3 µM]	

Compound	activity change, negative = inhibition	outcome
CC1=C2C[C@@]3(C)C(CCC[C@@H]3C)C(O)C2(O)OC1=O (some centres undefined)	-10.8% [at 50 µM]	
OC[C@H]1O[C@@H](O[C@H]2[C@H](O)[C@@H](CO)O[C@@H](OCc3ccccc3)[C@@H]2O[C@@H]2OC[C@](O)(CO)[C@H]2O)[C@H](O)[C@@H](O)[C@@H]1O		inactive
CC(C)(CC(=O)N1CCCC1)NCC(=O)N1C[C@@H](F)C[C@H]1C#N	-8.67% [at 50 µM]	
CC(C)=C1C[C@@]2(C)C(=CC1=O)CC[C@@H](O)[C@@H]2C	0.764% [at 50 µM]	
CC(C)CC[C@@H](O)[C@](C)(O)[C@H]1CC[C@@]2(O)C3=CC(=O)[C@@H]4C[C@@H](O)[C@@H](O)C[C@]4(C)[C@H]3CC[C@]12C	-7.38% [at 50 µM]	
C=C1C(OC(C)=O)CCC2(C)CCC(C(C)(C)O)CC12 (centres undefined)		inactive [at 50 µM]
CSC(=O)OCC1=C[C@@H]2OC(=O)C3=CO[C@@H](O[C@@H]4O[C@H](CO)[C@@H](O)[C@H](O)[C@H]4O)[C@H]1[C@@H]32	-4%	
COc1cc(C(=O)OC[C@H]2O[C@@H](OC(C)(C)C(=O)O)[C@H](O)[C@@H](O)[C@@H]2O)cc(OC)c1O	-2.46%	
C[C@]1(OC(=O)/C=C/c2ccc(O)cc2)C[C@@H](O)[C@]2(O)C=CO[C@@H](O[C@@H]3O[C@H](CO)[C@@H](O)[C@H](O)[C@H]3O)C12 (some centres undefined)	-4.79%	
CC(CCO)CCC1C2(C)CCCC(C)(C)C2CC[C@@]1(C)O (some centres undefined)	-15.8%	
COc1ccc(C(=O)OC2C3C=COC(OC4OC(CO)C(O)C(O)C4O)C3C3(CO)OC23)cc1OC (centres undefined)	2.76%	
COc1cccc(C)c1C(=O)O[C@@H]1C[C@H](O[C@H]2[C@H](O)C[C@H](O[C@@H]3CCC[C@H]4[C@H]3C=C[C@@H]3CCCC/C=C/[C@H]5C=C(C(=O)O)[C@@H](C)C[C@@]56OC(=O)C(=C6O)OC(=O)[C@@]34C)O[C@@H]2C)O[C@H](C)[C@H]1O	-2.66% [at 15.3 µM]	
CC(=O)OCC1=C[C@@H]2OC(=O)C3=CO[C@@H](O[C@@H]4O[C@H](CO)[C@@H](O)[C@H](O)[C@H]4O)[C@H]1[C@@H]32	-0.503%	
O=C(COCC(=O)N1CCN(C(c2ccccc2)c2ccccc2)CC1)Nc1ccc(Cl)cc1C(=O)O	-11.6% [at 50 µM]	
CC1(C)CC[C@]2(C(=O)O[C@@H]3O[C@H](CO)[C@@H](O)[C@H](O)[C@H]3O)[C@H](O)C[C@]3(C)C(=CCC4[C@@]5(C)CC[C@H](O[C@@H]6OC[C@@H](O)[C@H](O)[C@H]6O)[C@@](C)(C(=O)O)C5CC[C@]43C)[C@@H]2C1 (some centres undefined)	2.55% [at 15.3 µM]	
C=C1CCC2C(C)(C)CC(O)CC2(C)C1CCC(C)CCOC(=O)CCC(=O)O (centres undefined)	-38.5%	
COc1cccc(C(=O)NCCNc2nc3cc(C)cc(C)c3cc2C#N)c1	1.83% [at 50 µM]	
C=C(CCO)C(=O)OCC1OCC(OC(=O)C(=C)CCO[C@@H]2O[C@H](COC(=O)C(=C)CCO[C@@H]3O[C@H](CO)[C@@H](O)[C@H](O)[C@H]3O)[C@@H](O)[C@H](O)[C@H]2O)C(O)C1O (some centres undefined)		inactive [at 15.3 µM]
C[C@@H]1C(=O)O[C@H](C)[C@H]1C[C@@H](O)[C@](C)(O)[C@H]1CC[C@@]2(O)C3=CC(=O)[C@@H]4C[C@@H](O)[C@@H](O)C[C@]4(C)C3CC[C@]12C (some centres undefined)		inactive

Reference: PubChem BioAssay (NCATS)
